NOD2-RIPK2 inh = NOD2-RIPK2 protein interaction inhibition | CHO BLA complementation NOD2-RIPK2, CCF4 ratio | inhibition, % at 4.98 µM | 360,000 compounds, 0.38% hits | AID 624267; in the data active = inhibition above about 21%
Myeloid diff MLP = compounds promoting myeloid differentiation. calls only at 10 µM. AID 624256. 360,000 compounds, 1% hits. ER-HoxA9 myeloid progenitors, lysozyme-GFP differentiation, flow cytometry;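 active = normalized GFP-positive differentiation at or above the plate's own cutoff, the solvent-only control mean plus 3 SD; inconclusive = no clear call, values can overlap the other calls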;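 also: cells exposed to compound for four days before flow analysis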
ABCB6 inh MLPCN = blocks the human ABCB6 transporter | K562-ABCB6 porphyrin accumulation, flow cytometry, 1 h; stronger effect = lower value | 360,000 compounds, 0.19% hits | fluorescence ratio to DMSO, % at 10 µM | Q9NP58;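 active = fluorescence ratio to DMSO below 75%, the collection mean minus 3 SD; inconclusive = too few cells collected in the well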;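 also: signal is porphyrin accumulated inside mitochondria; lower ratio means ABCB6 inhibition with less porphyrin fluorescence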
Target sequence (Q9NP58 whole entry, looked up): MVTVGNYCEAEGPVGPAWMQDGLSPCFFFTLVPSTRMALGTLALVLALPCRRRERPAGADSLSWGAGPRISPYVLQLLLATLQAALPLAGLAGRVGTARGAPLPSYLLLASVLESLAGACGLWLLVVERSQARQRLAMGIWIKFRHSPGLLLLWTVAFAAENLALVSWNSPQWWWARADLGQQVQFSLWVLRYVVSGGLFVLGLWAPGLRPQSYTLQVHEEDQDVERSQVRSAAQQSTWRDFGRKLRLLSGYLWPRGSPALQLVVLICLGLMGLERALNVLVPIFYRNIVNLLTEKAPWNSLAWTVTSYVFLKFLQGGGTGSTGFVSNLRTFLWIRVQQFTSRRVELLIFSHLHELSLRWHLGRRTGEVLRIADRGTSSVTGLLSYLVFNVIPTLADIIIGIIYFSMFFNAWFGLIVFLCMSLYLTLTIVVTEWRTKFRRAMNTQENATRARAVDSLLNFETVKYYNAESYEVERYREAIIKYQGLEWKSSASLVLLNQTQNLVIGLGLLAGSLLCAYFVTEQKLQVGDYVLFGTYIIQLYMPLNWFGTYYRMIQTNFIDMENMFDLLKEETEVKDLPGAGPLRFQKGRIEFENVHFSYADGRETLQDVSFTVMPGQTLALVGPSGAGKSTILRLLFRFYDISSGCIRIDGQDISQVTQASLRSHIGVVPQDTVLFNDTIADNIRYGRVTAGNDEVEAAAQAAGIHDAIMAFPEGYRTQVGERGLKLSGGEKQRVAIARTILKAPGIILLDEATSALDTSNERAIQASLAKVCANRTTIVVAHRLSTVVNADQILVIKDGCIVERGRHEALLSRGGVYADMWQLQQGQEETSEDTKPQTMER
TLR4-MyD88 BLA = TLR4-MyD88 interaction inhibition in cells. O00206+Q99836. 200,000 compounds, 0.18% hits. HeLa CL3-4 TLR4/MyD88 BLA complementation, FRET ratio. inhibition, % at 8.4 µM; in the data active = inhibition above about 25%
TLR9-MyD88 block = inhibitors of human TLR9-MyD88 binding | CHO BLA complementation TLR9-MyD88, CCF4 FRET ratio | Q9NR96+Q99836 | AID 504734 | inhibition, % at 4.98 µM | 340,000 compounds, 0.21% hits;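 active = inhibition above the mean over all tested compounds plus 3 SD, cut at about 21% in these data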
TLR4-MyD88 conf = TLR4-MyD88 interaction inhibition confirmed; shares compounds with TLR4-MyD88 BLA; HeLa CL3-4 BLA complementation, CCF4 FRET ratio; inhibition, % at 8.4 µM; 350 compounds, 50% hits; AID 941;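 active = mean inhibition across three repeat runs above about 25% carried over from the earlier screen, limit read from the data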
BLA inhibitor ct = counter-screen for TLR4-MyD88 inhibitors: beta-lactamase reporter inhibitors; inhibition, % at 8.4 µM; 350 compounds, 63% hits; AID 1237; HeLa BLA reporter, CCF4 FRET ratio; shares compounds with TLR4-MyD88 BLA;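 active = mean inhibition over three repeats above about 26% taken from the earlier screen, limit read from the data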;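 also: HeLa cells stably expressing beta-lactamase reporter as counterscreen for TLR4-MyD88 inhibitors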
TLR9-MyD88 cf = TLR9-MyD88 interaction inhibition, confirmation. 680 compounds, 51% hits. shares compounds with TLR9-MyD88 block. CHO TLR9/MyD88 BLA complementation, CCF4 FRET ratio. inhibition, % at 4.98 µM;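 active = mean inhibition across three repeats above about 21% taken from the earlier screen, limit read from the data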;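 also: blue over green emission ratio reports constitutive TLR9 MyD88 association via BLA complementation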
BLA counter = counter-screen for TLR9-MyD88 inhibitors: non-selective beta-lactamase inhibitors. 680 compounds, 7% hits. AID 540251. inhibition, % at 4.98 µM. shares compounds with TLR9-MyD88 block. CHO-BLA cells, CCF4 FRET ratio, BLA reporter;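 active = mean inhibition above a 50% cutoff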;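 also: counterscreen of TLR9-MyD88 hits on CMV-driven BLA in CHO-K1 cells; higher means less blue over green ratio so more BLA blockade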
TLR9 CHO cytotox = counter-screen for TLR9-MyD88 inhibitors: cytotoxicity in CHO cells. shares compounds with TLR9-MyD88 block. luminescence. inhibition, % at 4.98 µM. 680 compounds, 39% hits. AID 588336; in the data active = inhibition above about 11%
Hits are given with their value; . = inactive; ? = inconclusive; / = no result given; + = active, no number. Sampled rows, rich in hits. Any-hit rate of the full collection: about 1.7%.

SMILES | NOD2-RIPK2 inh | Myeloid diff MLP | ABCB6 inh MLPCN | TLR4-MyD88 BLA | TLR9-MyD88 block | TLR4-MyD88 conf | BLA inhibitor ct | others
Cc1cc(C(=O)OC(C)C(=O)N2CCc3ccccc32)ccc1[N+](=O)[O-] (centres undefined) | . | . | . | / | . | / | /
Cc1nn(C)c(C)c1/C=N/NC(=O)CCn1nc(C)c([N+](=O)[O-])c1C | . | . | . | . | 28 | / | / | TLR9-MyD88 cf=.;BLA counter=.;TLR9 CHO cytotox=.
CCOC(=O)c1c2ccc(OCC(=O)N/N=C/c3ccc(C)cc3)cc2n2ccccc12 | . | . | . | 38 | . | 48 | .
CCN(CC)C(=O)Nc1ccc(Br)cc1 | . | . | . | . | . | / | /
COc1cc(NC(=O)CCl)ccc(=O)c1 | . | . | . | / | . | / | /
CCN(CC)c1ccc(/C=C(/C#N)c2nc3ccc(C)cc3[nH]2)c(OC(C)C)c1 | 34 | + | . | 35 | 23 | . | 36 | TLR9-MyD88 cf=21;BLA counter=.;TLR9 CHO cytotox=.
CCSc1nnc(-c2sc3nnc(-c4ccccc4)c(-c4ccccc4)c3c2N)o1 | . | + | . | 40 | . | 47 | 80
COCCn1c(-c2ccc(-c3ccc([N+](=O)[O-])cc3Br)o2)nc2c1c(=O)[nH]c(=O)n2CC(C)C | . | + | . | 44 | . | 30 | 59
Cn1c(=O)c2c(nc(NCc3ccccc3)n2Cc2ccc(F)cc2)n(C)c1=O | / | / | / | . | / | / | /
COc1ccc(CNn2c(-c3cccs3)nc3ccccc3c2=O)cc1OC | . | . | . | . | 22 | / | / | TLR9-MyD88 cf=.;BLA counter=.;TLR9 CHO cytotox=12
COc1cc2c3nnc(-c4ccccc4)c-3cn(Cc3ccccc3F)c2cc1OC | / | / | / | 33 | / | . | 31
COc1cc(C(=O)OCC(=O)Nc2cc(S(=O)(=O)N3CCOCC3)ccc2C)ccc1OCC(C)C | . | . | . | / | . | / | /
Cc1c(N2C(=O)/C(=C\C3CC=CCC3)SC2=S)c(=O)n(-c2ccccc2)n1C (centres undefined) | . | . | . | 25 | . | . | .
O=c1[nH]n2c(=O)c3c([nH]c2c1N=Nc1cccc(Cl)c1)CCCC3 | . | . | . | . | . | / | /
COc1cccc(C2=CC(c3ccccc3)n3ncnc3N2)c1 (centres undefined) | / | / | / | . | / | / | /
CCN(CC)c1ccc(NC(=S)NC(=O)c2cccs2)cc1 | . | . | . | . | . | / | /
O=C(COC(=O)c1nc(-c2ccccc2)n(-c2cccc(C(F)(F)F)c2)n1)NCc1cccs1 | . | . | . | . | . | / | /
COc1cccc(C(=O)/C=C/Nc2cc(C)ccc2O)c1 | . | . | . | 27 | . | . | .
Cc1ccc(S(=O)(=O)Nc2cc(C(F)(F)F)ccc2N2CCOCC2)cc1C | . | . | . | 70 | . | . | .
COc1ccc(S(=O)(=O)N2CCCC(C(=O)NCc3ccccn3)C2)cc1Cl (centres undefined) | . | . | . | 26 | . | . | .
COc1ccc(-c2c3c(nc4sc(C(=O)Nc5ccccc5)c(N)c24)CCC3)cc1 | . | . | . | 25 | . | 36 | 58
CC(C)(O)CN(C(=O)c1ccc([N+](=O)[O-])cc1)C1CCCC1 | . | . | . | / | . | / | /
CCOC(=O)c1c(C)nc2c(C#N)cnn2c1C | . | . | . | 25 | . | . | .
Cc1ccc(/C=N/NC(=O)Cn2nc(C)c([N+](=O)[O-])c2C)o1 | . | . | . | / | . | / | /
CCCCNC(=O)N1CCN(C/C=C/c2ccccc2)CC1 | . | . | . | 25 | . | . | .
SMILES | NOD2-RIPK2 inh | Myeloid diff MLP | ABCB6 inh MLPCN | TLR4-MyD88 BLA | TLR9-MyD88 block | TLR4-MyD88 conf | BLA inhibitor ct | others
N=c1c(S(=O)(=O)c2ccc(Br)cc2)cc2c(=O)n3ccccc3nc2n1C1CCCC1 | . | . | . | / | . | / | /
COc1cc2c3nnc(-c4ccc(F)cc4)c-3cn(Cc3ccccc3F)c2cc1OC | . | + | . | 62 | . | 44 | 84
Fc1ccccc1N1CCN(Cc2cc(-c3ccccc3)on2)CC1 | . | . | . | / | 21 | / | / | TLR9-MyD88 cf=.;BLA counter=.;TLR9 CHO cytotox=.
COC(=O)COc1ccc(S(=O)(=O)Nc2ccc3c(c2)OCCO3)cc1C | . | . | . | / | . | / | /
O=C1C=CC(=O)N1c1ccccc1N1C(=O)C=CC1=O | . | . | . | / | 46 | / | / | TLR9-MyD88 cf=66;BLA counter=.;TLR9 CHO cytotox=99
Cc1nn(-c2ccccc2)c2c1C(c1ccc(O)c(O)c1)N1C(=N2)C(Nc2ccccc2)=Nc2ccccc21 (centres undefined) | . | . | . | 57 | . | 52 | 89
N#Cc1sc2nc(-c3cccs3)cc(-c3ccccc3)c2c1N | . | . | . | 46 | . | 48 | 82
COc1ccc(C(=S)N2CCOCC2)cc1OC(=O)c1ccccc1 | . | . | . | / | . | / | /
Cc1cccc(C(=O)NC(=S)Nc2ccc(Cc3ccncc3)cc2)c1 | . | . | . | . | . | / | /
CSc1ccc(/C=N/n2c(COc3ccccc3)n[nH]c2=S)cc1 | . | . | . | / | 22 | / | / | TLR9-MyD88 cf=.;BLA counter=.;TLR9 CHO cytotox=.
O=C(NCC(c1ccco1)N1CCc2ccccc21)c1cccc([N+](=O)[O-])c1 (centres undefined) | . | . | . | / | . | / | /
Clc1ccccc1OCc1nnc(-c2ccccc2Br)o1 | . | . | . | . | . | / | /
Cc1ccc(N=Cc2ccc(N(C)C)cc2)cc1 | . | . | . | . | . | / | /
NNc1nc2c(F)cccc2s1 | . | . | . | . | . | / | /
CC(C)NC(=O)CC(=O)N/N=C\c1ccccc1C(=O)O | . | . | . | . | . | / | /
COc1ccc(C(=O)c2sc3nc(-c4ccccc4)ccc3c2N)cc1OC | . | + | . | 36 | 33 | 38 | 57 | TLR9-MyD88 cf=43;BLA counter=.;TLR9 CHO cytotox=.
COC(=O)c1ccc(-n2c(C)cc(C(=O)CCl)c2C)cc1 | . | . | . | 25 | . | . | .
O=C(Nc1ccc2c3c(cccc13)CC2)c1ccc(Br)o1 | . | . | . | . | . | / | /
CCN(CC(=O)Nc1ccc(C)c(S(=O)(=O)N2CCOCC2)c1)Cc1ccccc1 | . | . | . | / | . | / | /
FC(F)(F)c1cccc(NC(=S)Nc2cccc(NC(=S)Nc3cccc(C(F)(F)F)c3)n2)c1 | . | . | . | / | . | / | /
